Shown are actives, neighbours in structure and some others; about 9% of the full set was active somewhere.
PLK1 PBD inh = qHTS for Inhibitors of PLK1-PDB (polo-like kinase 1 - polo-box domain): Primary Screen. actives 2.8% (n = 360,000). Serine/threonine-protein kinase PLK1 (Homo sapiens), P53350. Potency, µM, for inactives: max response, negative = inhibition, actives largely listed as inhibitors. Plk1 PBD binding of FITC phosphopeptide, fluorescence polarization; further: series mostly up to about 57 µM; on the % scale 0 is the no-effect control and ±100 the full control effect; nearly all actives have a fitted effect of over 65% in size
12-LOX inh = Primary qHTS assay for inhibitors of human arachidonate 12S-lipoxygenase (ALOX12): Round 2; purified 12hLO, xylenol orange hydroperoxide absorbance; Potency, µM (doses to about 108 µM), inactives show at the highest dose activity change, negative = inhibition, hits mostly inhibitors; actives 1.1% (n = 580,000); further: on the % scale 0 is the no-effect control and ±100 the full control effect
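Purified human 12hLO (150 nM final) in 25 mM Hepes, 0.01% Triton X-100, pH 7.0 was preincubated 15 min at room temperature with compound. Then 40 uM arachidonic acid was added, 30 min. Hydroperoxide was read by Fe-XO absorbance ratio 573/405 nm.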
G9a block = qHTS Assay for Inhibitors of Histone Lysine Methyltransferase G9a; AID 504332, 2011; Histone-lysine N-methyltransferase EHMT2 (Homo sapiens), Q96KQ7; G9a H3K9 monomethylation, AlphaScreen, 2 h; Potency, µM (highest dose often 102 µM), for inactives: top-dose activity, negative = inhibition, actives largely listed as inhibitors; actives 8.8% (n = 350,000); further: on the % scale 0 is the no-effect control and ±100 the full control effect; nearly all actives have a fitted effect of over 75% in size
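G9a (20 nM) preincubated 15 min RT with compounds, then 500 nM biotinylated H3K9 peptide and 20 uM SAM added; 2 h RT reaction. Monomethyl-H3K9 product detected by AlphaScreen with anti-H3K9me1 antibody, streptavidin donor and anti-rabbit IgG acceptor beads.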
JMJD2A Tudor = qHTS Assay for Inhibitors of JMJD2A-Tudor Domain; Lysine-specific demethylase 4A (Homo sapiens), O75164; AlphaScreen JMJD2A-Tudor / H3K4me3 peptide binding; Potency, µM (titrated, usually from 114 µM), for inactives: at the top dose activity change, negative = inhibition, most hits filed as inhibitors; actives 4.4% (n = 390,000); AID 504339, 2011; further: on the % scale 0 is the no-effect control and ±100 the full control effect; nearly all actives have a fitted effect of over 50% in size
BAZ2B block = qHTS Assay for Inhibitors of BAZ2B; AlphaScreen BAZ2B-H3K14Ac peptide displacement; Potency, µM (doses to about 114 µM), inactives show top-dose activity change, negative = inhibition, hits mostly inhibitors; actives 4.4% (n = 360,000); further: on the % scale 0 is the no-effect control and ±100 the full control effect; nearly all actives have a fitted effect of over 60% in size
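Compounds, titrated to a top concentration of 110 uM, were incubated 30 min at room temperature with preformed BAZ2B/acetyl-K14 H3 peptide complex (50 nM each). Proximity signal was measured by AlphaScreen after 20 min with beads.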
HP1b chromo inh = HTS for Inhibitors of HP1-beta Chromodomain Interactions with Methylated Histone Tails; Chromobox protein homolog 1 (Homo sapiens), P83916; AlphaScreen HP1-beta / biotin-H3K9me3 peptide binding; Potency, µM (titrated, usually from 114 µM), without a hit: at the highest dose activity change, negative = inhibition, usual class: inhibitors; actives 0.56% (n = 390,000); further: nearly all actives have a fitted effect of over 70% in size
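HP1-beta protein (50 nM final) preincubated 30 min at room temperature with biotinylated H3(1-18)K9me3 peptide (50 nM) in PBS pH 7.4, 0.01% Tween-20, then compound added for 30 min. AlphaScreen streptavidin donor/nickel chelate acceptor beads (10 ug/mL final), 30 min dark, luminescence read.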
* hit, by the source's call; ! = repeats disagree; [ ] = another dose, or the depositor's remark. The call rests on the fitted dose curve; in most records, active means well fitted curve in the direction sought with a large enough effect; inconclusive means small, poorly fitted or top-dose-only effect, or another doubt; inactive means no such curve, though single readings can be large; an effect the other way counts as inactive or inconclusive. Potency means the concentration at half of the fitted maximal effect.

`CC(OC(=O)c1cc(O)c2ccccc2c1O)C(=O)Nc1ccc(C(N)=O)cc1` (stereo not given) gave PLK1 PBD inh 6.7µM*, 12-LOX inh inconclusive, G9a block 7.1µM*, JMJD2A Tudor inconclusive, BAZ2B block inconclusive and HP1b chromo inh inconclusive.
Screening CC(C)n1c(=S)[nH]c2ccccc2c1=O returned PLK1 PBD inh -18%, 12-LOX inh inconclusive, G9a block -28%[12.7 µM], JMJD2A Tudor -7%, BAZ2B block 20% and HP1b chromo inh -11%.
`CCn1nc(C)cc1-c1nn2c(-c3ccc(F)cc3)nnc2s1` gave 12-LOX inh 17%.
For COc1cc(OC)c(-c2nn3c(-c4ccco4)nnc3s2)cc1OC the results were PLK1 PBD inh -26%, 12-LOX inh -19%, G9a block 45µM*, JMJD2A Tudor -33%, BAZ2B block -8% and HP1b chromo inh -22%.
`Cc1cc(C(=O)NNC(=O)COc2ccccc2Cl)n[nH]1` gave PLK1 PBD inh -7%, 12-LOX inh -2%, G9a block 79µM*, JMJD2A Tudor 12%, BAZ2B block 4% and HP1b chromo inh 29%.
`CN(C)c1ccc(N=Nc2ccccc2Br)cc1` gave PLK1 PBD inh 0%, 12-LOX inh 10%, G9a block 3.5µM*, JMJD2A Tudor 10µM*, BAZ2B block 4.5µM* and HP1b chromo inh 5µM*.
For Cc1ccc(OCC(=O)N/N=C/C=C/c2ccco2)c(Br)c1 the results were PLK1 PBD inh -19%, 12-LOX inh 40µM*, G9a block 45µM*, JMJD2A Tudor inconclusive, BAZ2B block -29% and HP1b chromo inh -10%.
Cc1ccccc1CN1CCC(CNc2ncnc3onc(-c4ccc(F)cc4)c23)CC1 was read as 12-LOX inh -4%, G9a block -26%[59 µM], JMJD2A Tudor -23%, BAZ2B block 10%[57.1 µM] and HP1b chromo inh 26%.
Screening O=C(NCCc1cccnc1)c1ccc2c(c1)CCC2 returned 12-LOX inh -23%.
Screening CCN1CCc2nc(NC(=O)Cc3ccc4c(c3)OCCO4)sc2C1 returned PLK1 PBD inh 2%, 12-LOX inh -9%, G9a block inconclusive, JMJD2A Tudor -31%, BAZ2B block 0% and HP1b chromo inh 7%.
Screening COc1cccc(NC2=CC(=O)CC(C)(C)C2)c1 returned PLK1 PBD inh -8%, 12-LOX inh 19%, G9a block 21%[59 µM], JMJD2A Tudor -11%, BAZ2B block 7% and HP1b chromo inh 10%.
For CCC(=O)Nc1ccc2c(c1)ncn2-c1ccccc1 the results were PLK1 PBD inh -3%, 12-LOX inh -13%, G9a block -17%[59 µM], JMJD2A Tudor -1%, BAZ2B block -2% and HP1b chromo inh 26%.
For C/C(N)=C(/C#N)C(=O)COC(=O)COc1ccc(Cl)cc1C the results were PLK1 PBD inh -3%, 12-LOX inh 0%, G9a block 50µM*, JMJD2A Tudor -15%, BAZ2B block -5% and HP1b chromo inh 5%.
c1ccc(-c2csc3nnc(SCc4ccc5c(c4)OCCO5)n23)cc1 was read as PLK1 PBD inh -3%, 12-LOX inh 24%, G9a block -17%[59 µM], JMJD2A Tudor -12%, BAZ2B block 1% and HP1b chromo inh 25%.
Screening CCn1c(C)nc2cc(C(=O)NNC(=S)NC(=O)c3ccccc3)ccc21 returned PLK1 PBD inh inconclusive, 12-LOX inh inconclusive, G9a block 18µM*, JMJD2A Tudor -22%, BAZ2B block -1% and HP1b chromo inh 31%.

Bioassay records: PubChem, National Center for Advancing Translational Sciences (NCATS)
